This is a sample that favours compounds with a hit; in the whole collection about 2.3% have one here.
TDP-43 yeast inh = qHTS of TDP-43 Inhibitors | TDP-43 expressing yeast growth rescue, BacTiter-Glo, 24 h | Potency, µM (top dose mostly 46.1 µM), for the others: at the highest dose growth rescue (activation), most hits filed as activators | 410,000 tested, 1.8% active | AID 652104, 2013; also: potency is read from the fitted curve at half-maximal effect; % of control where 0% means no effect; nearly all actives have a fitted effect of over 50% in size
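Galactose-induced TDP-43 yeast, OD600=0.02, compound pinned; 24 hr, 30 deg C; BacTiter-Glo luminescence for growth. Inhibitors of TDP-43 toxicity read as activators.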
pAkt inh = HTS Assay for Inhibitors of Akt Phophorylation: Primary Screen. Neuro2A IGF-stimulated pAkt S473 HTRF, 20 min; active compounds read low. activity change, % for hits at 50 µM. 360,000 tested, 0.32% active; in the data active = activity change below about -80%; inconclusive = mostly about -51% to -80%; also: % is scaled to controls: 0 for no effect and ±100 for the full control effect
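Neuro2A cells (4,500/well, DMEM with 0.5% FBS) were treated with compound at a single 50 µM final concentration, stimulated with 6 nM IGF for 20 min at 37 °C, and lysed. Phospho-Akt Ser473 was read by HTRF as 665/615 ratio ×10^4.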
aSyn rescue = qHTS of alpha-syn Inhibitors | Yeast expressing alpha-synuclein, growth rescue, BacTiter-Glo, 24 h | 370,000 tested, 0.14% active | Potency, µM (top dose mostly 46.1 µM), for inactives: at the highest dose growth rescue (activation), hits mostly activators | AID 652106, 2013; also: potency is read from the fitted curve at half-maximal effect; % of control where 0% means no effect; nearly all actives have a fitted effect of over 65% in size
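Screening used galactose-induced yeast with toxic alpha-synuclein levels, exposed to compound for 24 hr at 30 deg C. Cell growth, read with BacTiter-Glo luminescence, gave the measured signal.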
Abeta rescue = qHTS for compounds that reverse cellular toxicity of Amyloid beta (A-beta) peptide in yeast: Primary Screen; 410,000 tested, 0.063% active; Potency, µM (doses to about 46.1 µM), usual class: activators; yeast expressing A-beta42, growth rescue, OD600, 48 h; response scale: 0% DMSO, 100% iron-clioquinol control; also: potency is read from the fitted curve at half-maximal effect; nearly all actives have a fitted effect of over 55% in size
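Growth rescue measured by 600 nm absorbance after 48 h yeast culture at 30 C with compound. Values normalized between DMSO and an equimolar ferric chloride plus clioquinol control.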
FUS yeast rescue = qHTS for Suppressors of FUS Proteinopathy: Primary screen using FUS-linked yeast assay. S. cerevisiae FUS-expressing, growth rescue, OD600, 24 h. 390,000 tested, 0.24% active. Potency, µM (titrated, usually from 76.6 µM), most hits filed as activators;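 also: potency is read from the fitted curve at half-maximal effect; plate controls were DMSO vehicle for no effect and reference control for full effect; nearly all actives have a fitted effect of over 55% in size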
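Compound concentration series was pinned onto galactose-induced FUS-expressing yeast seeded at OD 0.005. Plates sat 24hr at 30C; absorbance at 600 nm gave growth. DMSO served as background control.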
An asterisk follows results filed as active; i = inactive; ? = inconclusive; / = no result shown; [ ] = another dose, or the depositor's remark. Unless noted, calls follow the shape of the dose curve; as a rule, active = well fitted curve in the direction sought with a large enough effect; inconclusive = small, poorly fitted or top-dose-only effect, or another doubt; inactive = no such curve, though single readings can be large; an effect the other way counts as inactive or inconclusive.

SMILES	TDP-43 yeast inh	pAkt inh	aSyn rescue	Abeta rescue	FUS yeast rescue
CCOC(=O)c1c(-c2ccco2)csc1N	?	-124%*	-2%	i	i
Cc1onc(-c2ccccc2Cl)c1C(=O)Nc1ccc(-n2nncc2-c2ccco2)cc1	-14%	i	10%	i	8.9µM*
Cc1cc(SCC(=O)Nc2ccc(Cl)cc2)nc2ccccc12	18%	/	/	i	i
COc1ccccc1-c1oc2ccccc2c1C#CC(C)(C)O	16µM*	i	5%	i	i
CCN1C(=O)C2(c3ccccc31)c1c(oc3ccc(C)cc3c1=O)C(=O)N2CCCOC(C)C (configuration not stated)	0%	/	/	i	i
Cc1cccn2c(=O)c(/C=N/O)c(NCc3ccccc3)nc12	12%	i	3%	i	i
Fc1ccc(COc2ccc(C(=S)N3CCCC3)cc2)cc1	13µM*	i	-16%	?	i
O=C(COc1ccc(Cl)cc1Cl)NCc1ccco1	15%	i	13%	i	i
C=CCn1c(=O)c2ccccc2n2c(Sc3nnnn3-c3ccccc3)nnc12	-4%	-110%*	2%	i	i
CCOC(=O)c1cccc(NC(=O)c2ccc3snnc3c2)c1	-6%	/	-6%	i	i
O=c1c2sccc2n(Cc2cc(=O)n3cc(Cl)ccc3n2)c(=O)n1-c1ccccc1	-2%	/	/	i	i
Cc1cc(C)c2c(NC(=O)c3ccccc3Cl)c(C(=O)NCc3ccc(Cl)cc3)sc2n1	24%	/	/	i	i
Cc1ccccc1N=C1SC(CC(=O)Nc2ccc3ccccc3c2)C(=O)N1Cc1ccccn1 (configuration not stated)	28µM*	i	?	i	i
Cc1cccc(C(=O)O/N=C2\CCCc3ccccc32)c1	11µM*	i	0%	i	i
COc1ccc(Nc2c3c(nc4ccc(NC(=O)c5cc(Cl)ccc5OC)cc24)CCCC3)cc1OC	-3%	/	/	i	?
CCn1c(-c2csc3c2CCC(C)C3)n[nH]c1=S (configuration not stated)	11µM*	i	9%	i	/
Fc1ccc2[nH]c(-c3cccs3)cc2c1	20µM*	/	/	?	i
CCN(C(=O)CN1C(=O)COc2ccc(S(=O)(=O)N3CCOCC3)cc21)c1cccc(C)c1	15%	/	/	i	i
O=c1c2c3c(sc2nc2n1CCCCC2)CCCC3	13µM*	i	-4%	i	i
O=C(COC(=O)/C=C/c1ccc(Cl)c(Cl)c1)NC1CCS(=O)(=O)C1 (configuration not stated)	7%	i	0%	i	/
COc1cccc(C2CC(=O)Nc3c2c(=O)[nH]c2ncnn32)c1OC (configuration not stated)	4%	/	-3%	i	i
COC(=O)c1cnn(-c2nc(OC)cc(OC)n2)c1C	5%	i	8%	i	/
CCn1c(=O)c(-c2cc(=O)[nH][nH]2)c(O)c2ccccc21	-4%	i	-1%	i	32µM*
CCCCOc1ccc(CNC(=O)Cc2ccc(NC(=O)N3CCSc4ncccc43)cc2)cc1	4%	/	/	i	?
CC(C)Cc1ccc(CN2C(C(C)C)C(=O)N(Cc3cn(CCC4OCCO4)nn3)CCS2(=O)=O)cc1 (configuration not stated)	11µM*	i	8%	i	?
SMILES	TDP-43 yeast inh	pAkt inh	aSyn rescue	Abeta rescue	FUS yeast rescue
COc1ccc(CC(=O)NCc2nc3cccnc3n2Cc2ccc(C)cc2)cc1OC	?	/	/	i	i
CCCCOc1ccc(C(=O)Nc2cccc(C)n2)cc1	2.8µM*	i	-26%	i	/
CCOC(=O)C1CCN(C(=O)Cn2ncc3c4ccccc4n(Cc4ccc(F)cc4)c3c2=O)CC1	0%[9.22 µM]	/	/	i	?
COc1cccc(Cn2c(CNC(=O)c3cc([N+](=O)[O-])ccc3Cl)nc3cccnc32)c1	?	/	/	i	i
O=C1CC(c2cccc(Cl)c2)Cc2nc(N3CCN(c4ccccc4)CC3)ncc21 (configuration not stated)	-9%	-97%*	5%	i[9.22 µM]	i
CCn1c(-c2ccccc2O)n[nH]c1=S	-20%	/	1%	i	i
CC(C)(C)S(=O)N1Cc2cc(C(=O)NCc3ccc(Oc4ccccc4)cc3)nc(-c3cccc(-c4cc5ccccc5o4)c3)c2[C@@H]1CCO (some centres not stated)	22µM*	i	-32%	i	32µM*
O[C@@H]1COC(Nc2ccc(N=Nc3ccccc3)cc2)C[C@@H]1O (some centres not stated)	13µM*	i	-2%	i	i
COc1ccc(-c2cc3nc(NCC4CCCCC4)n(C)c(=O)c3s2)cc1OC	20µM*	i	30%	22µM*	i
Cc1nnc(SCc2nc(-c3ccc(Cl)cc3)no2)n1-c1ccc(F)cc1	16%	/	/	i	?
O=C(O)c1ccc(N/N=C/C(Br)=C/c2ccccc2)cc1	11µM*	i	-30%	i	i
CNc1c(N)c(=O)oc2ccccc12	-24%	i	-2%	i	i
CCc1ccc(OCC(=O)NNC(=S)NC(=O)C2CCCCC2)c(Br)c1	18µM*	i	7.1µM*	7.9µM*	i
CCc1cccc(C)c1NC(=O)Cn1c(=O)cc(C(F)(F)F)c2c(C)nn(C)c21	0%	/	/	i	i
CCc1cccc(C)c1NC(=O)CN1CCCN(Cc2ccccc2Cl)S1(=O)=O	19%	/	/	i	i
COc1ccc(-c2cc(C)no2)cc1S(=O)(=O)NC(C)C	15%	/	/	i	i
COc1cccc(-n2cc(C(=O)NCCc3ccc(C)cc3)c3ccccc3c2=O)c1	0%	/	/	i	i
COc1ccc(N2CCN(C(=O)c3ccc(Nc4nc5ccccc5n5nnnc45)cc3)CC2)cc1	8%	/	/	i	?
Cn1c2ccccc2c(=O)c2ccc(F)cc21	-62%	i	14µM*	i	i
CCOC(=O)C(C)Sc1ccc2nnc(-c3ccc(OCC)cc3)n2n1 (configuration not stated)	/	/	2%	/	/
Cc1nc(COc2ccccc2Cl)sc1-c1ccnc(N)n1	11µM*	i	13%	i	i
CCCCCCSc1ccc(-c2nc3ccc(Cl)cn3c2NCCCC)cc1OC	17%	i	-2%	i	i
CC(C)Cc1ccc(-c2cc(=O)[nH][nH]2)cc1	20µM*	i	6%	i	i
Nc1ccc(C#Cc2ccc3c(=O)c4ccccc4oc3c2)cc1	35µM*	i	-1%	i	i

Screening results as filed in PubChem BioAssay.
